Molecules are shown by their SMILES. Results filed as inconclusive are left out. A call without a number means that no potency is given here. Activity calls are given as the source filed them. The call rests on the fitted dose curve; in most records, active means well fitted inhibition curve with a large enough effect; inconclusive means small, poorly fitted or top-dose-only effect; inactive means flat fitted curve, though single readings scatter.

The values below come from PubChem BioAssay (NCATS).
Potency means the concentration at half of the fitted maximal effect.

For this test, the system named is CP291. In words: qHTS profiling for inhibitors of Plasmodium falciparum proliferation (AID 504749). Further: nearly all actives have a fitted effect of over 60% in size. As to conditions: P. falciparum in erythrocytes, SYBR Green DNA, 72 h; series mostly up to 28.7 µM. An outline of the steps:
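Three-day growth assay of blood-stage parasites in erythrocytes (0.3% parasitemia, 2.5% hematocrit) at 37 C, 5% CO2, quantified by SYBR Green DNA staining after overnight detergent lysis.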
For orientation: In qHTS, concentration-response curves come from the screen itself.
`Cc1ccc(C(C)(C)c2ccc(C)cc2)cc1`: the Potency entry was “inactive”.

On to `N[C@H](CC(=O)O)C(=O)O`, for which the Potency entry is “inactive”. Consider `O=C(O)COc1ccc(CCNS(=O)(=O)c2ccccc2)s1`, for which the Potency entry is “inactive”. Under `O=S(=O)(O)CCCS(=O)(=O)O` stands “inactive”; under `COC(=O)c1ccccc1O`, “inactive”.

For `CC1(O)CCC(C(C)(C)O)CC1` (centres undefined), the Potency result is “inactive”. Consider `COc1ccc(/C=C/C(=O)O)cc1`, for which the Potency entry is “inactive”.

`CC(=O)Nc1c(I)c(C(=O)O)c(I)c(N(C)C(C)=O)c1I`: the Potency result is “inactive”. Under `Nc1ncnc2c1ncn2[C@H]1CC[C@@H](CO)O1` stands “inactive”; under `COC(=O)C(CN)c1c[nH]c2ccc(OC)cc12` (centres undefined), “inactive”.

With `CC/C(=C(/CC)c1ccc(OP(=O)(O)O)cc1)c1ccc(OP(=O)(O)O)cc1`, the Potency result was “inactive”. With `CN1c2c(nc(N)[nH]c2=O)NCC1CNc1ccc(C(=O)NC(CCC(=O)O)C(=O)O)cc1` (centres undefined), the Potency result was “inactive”. As for `CC(C)(CO)[C@@H](O)C(=O)NCCC(=O)NCCSSCCNC(=O)CCNC(=O)[C@H](O)C(C)(C)CO`, the Potency result is “inactive”. `CCCC(=O)O`: the Potency result is “inactive”. Take `CCSc1ccc2c(c1)N(CCCN1CCN(C)CC1)c1ccccc1S2`: the Potency entry is “inactive”.

Turning to `CC1=CC(=C(c2ccc(N)cc2)c2ccc(N)cc2)C=CC1=N`, the Potency is 3.01 µM (active). Take `CC1=CC(=O)NS(=O)(=O)O1`: the Potency entry is “inactive”.

Turning to `CC1CCCCN1CCCOC(=O)c1ccccc1` (centres undefined), the Potency result was “inactive”. For `COC(=O)CC[C@H](N)C(=O)O`, the Potency entry was “inactive”. For `C[C@H](CCC(=O)O)[C@H]1CC[C@H]2[C@@H]3CC[C@@H]4C[C@H](O)CC[C@]4(C)[C@H]3C[C@H](O)[C@]12C`, the Potency entry is “inactive”. With `CO`, the Potency result was “inactive”. On to `C=CCN1CCCC1CNC(=O)c1cc(S(N)(=O)=O)cc(OC)c1OC` (centres undefined), for which the Potency result is “inactive”. Consider `CC/C=C\C/C=C\C/C=C\C/C=C\C/C=C\C/C=C\CCC(=O)O`, for which the Potency result was “inactive”. For `COc1cc2c(cc1OC)[C@@H](Cc1cc(OC)c(OC)c(OC)c1)[N+](C)(CCCOC(=O)CC/C=C/CCC(=O)OCCC[N+]1(C)CCc3cc(OC)c(OC)cc3[C@H]1Cc1cc(OC)c(OC)c(OC)c1)CC2` (some centres undefined), the Potency entry was “inactive”. On to `CCCOC(=O)c1ccccc1O`, for which the Potency entry was “inactive”. In the case of `CC/C=C\C/C=C\C/C=C\CCCCCCCC(=O)O`, the Potency result was “inactive”. As to `NC(=O)[C@H]1O[C@@H](O)[C@H](O)[C@@H](O)[C@@H]1O`, the Potency result was “inactive”. In the case of `CCCCCCCCCCCCOCCCN`, the Potency result is “inactive”.

For the compound `CC(C)(C)c1ccc2c(S(=O)(=O)O)c(C(C)(C)C)ccc2c1`, the Potency result is “inactive”. Then `COC(=O)CCC[N+](C)(C)C`, with “inactive”. Take `CNC(=O)OCc1cccc(COC(=O)NC)n1`: the Potency entry is “inactive”.

`O=C(NCCNCC(O)COc1ccc(O)cc1)N1CCOCC1` (centres undefined): the Potency result is “inactive”. Turning to `OC[C@H]1O[C@@H]2O[C@H]3[C@H](O)[C@@H](O)[C@@H](O[C@H]4[C@H](O)[C@@H](O)[C@@H](O[C@H]5[C@H](O)[C@@H](O)[C@@H](O[C@H]6[C@H](O)[C@@H](O)[C@@H](O[C@H]7[C@H](O)[C@@H](O)[C@@H](O[C@H]1[C@H](O)[C@H]2O)O[C@@H]7CO)O[C@@H]6CO)O[C@@H]5CO)O[C@@H]4CO)O[C@@H]3CO`, the Potency entry was “inactive”. Consider `CCCCCCCCCCCCCCCCCCCCCC(=O)Nc1ccn([C@@H]2O[C@H](CO)[C@@H](O)[C@@H]2O)c(=O)n1`, for which the Potency result is “inactive”.

`CCCCCCCCCCCCCCCCCC[N+](C)(C)CCC[Si](OC)(OC)OC`: the Potency result was “inactive”. `OB(O)O`: the Potency result was “inactive”.

For `CCOc1ccc(NC(=S)Nc2ccc(OCC)cc2)cc1`, the Potency result was “inactive”. Under `CC(C)c1nc(N(C)S(C)(=O)=O)nc(-c2ccc(F)cc2)c1/C=C/C(O)CC(O)CC(=O)O` (centres undefined) stands “inactive”.

On to `O=C(/C=C/c1cccc(F)c1)NC1CC1`, for which the Potency entry was “inactive”.
